Measured values published in PubChem BioAssay (NCI).
“And” between values parts separate entries of the source, which are not always exact repeats. Equal entries are not always repeated. The panel holds about 83,000 compounds, 20% with a hit somewhere; the sample as a whole holds those more often.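 48-hour exposure, single concentration, 96-well plates; percent growth endpoint where 0 means no net growth. Active: below 10.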 The source made the active and inactive calls. Starred links: 1 amine or outer side, 2 acyl side, 3 side chain; linkers in the order of their positions; H or OH if unused. Positions of bridges follow the written chain, without caps; N, C: chain ends. Non-standard residues stand in square brackets, D forms with d. Residues, ends and D or L forms follow the SMILES beside them. Chains are numbered I, II in the order given. Actinocin(9to1) = Cc1c2oc3c(C)ccc(C(=O)[*:1])c3nc-2c(C(=O)[*:2])c(N)c1=O; aThr = C[C@H](O)[C@H](N)C(=O)O; NMeV = CN[C@H](C(=O)O)C(C)C; Sar = CNCC(=O)O

How the values were obtained:
Test in all cases: NCI-60 one-dose screen, 48 h (100 = growth as untreated, 0 = no growth, -100 = all killed)
MDA-MB-435 melanoma = system: MDA-MB-435 melanoma
SW-620 colon = system: SW-620 colon
MCF7 breast = system: MCF7 breast
HCT-116 colon = system: HCT-116 colon
HCC-2998 colon = system: HCC-2998 colon
KM12 colon = system: KM12 colon

Measured: growth

N#C/C(=C1C=C/C(=N\O)C(Cl)=C\1)c1ccccc1
inactive: SW-620 colon; 10 µM 17.8% | MCF7 breast; 10 µM 14.8% | HCC-2998 colon; 10 µM 89.7% | KM12 colon; 10 µM 13.5%
active: MDA-MB-435 melanoma; 10 µM -43% | HCT-116 colon; 10 µM 5.69%

COc1ccc2c(C)cc(N/N=C/c3sccc3C)nc2c1
active: MCF7 breast; 100 µM -73.1% and -100%

Cc1cnc(/C=N\NC(N)=S)c2cccc(N)c12
inactive: MDA-MB-435 melanoma; 10 µM 27.8% | SW-620 colon; 10 µM 35% | HCT-116 colon; 10 µM 17.4% | KM12 colon; 10 µM 27.9%
active: MCF7 breast; 10 µM 9.29% | HCC-2998 colon; 10 µM -39.3%

CCCCCCCCCCCCCCCCCN
inactive: MDA-MB-435 melanoma; 10 µM 99.5% | SW-620 colon; 10 µM 97.1% | MCF7 breast; 10 µM 100% | HCT-116 colon; 10 µM 102% | HCC-2998 colon; 10 µM 126% | KM12 colon; 10 µM 110%

Nc1ccc2cc(Br)c3ccccc3c2c1
inactive: MDA-MB-435 melanoma; 10 µM 66% | MCF7 breast; 10 µM 35.1% | HCT-116 colon; 10 µM 71.1% | HCC-2998 colon; 10 µM 47.7% | KM12 colon; 10 µM 32.6%

Cc1ccc2nc(N/N=C/c3ccc(C)s3)cc(C)c2c1
active: MCF7 breast; 100 µM -94% and -100%

Cc1cc(NCCCN(C)C)c2ccc3c(ccc4c(NCCCN(C)C)cc(C)nc43)c2n1
active: MDA-MB-435 melanoma; 10 µM -99.1% | SW-620 colon; 10 µM -99.3% | MCF7 breast; 10 µM -89% | HCT-116 colon; 10 µM -15.4% | HCC-2998 colon; 10 µM -66.1% | KM12 colon; 10 µM -97.6%

COc1cc(C(C)(C)C)cc(OC)c1C(O)(c1c(OC)cc(C(C)(C)C)cc1OC)c1c(OC)cc(C(C)(C)C)cc1OC
active: MDA-MB-435 melanoma; 10 µM -45.3% | SW-620 colon; 10 µM -79.8% | MCF7 breast; 10 µM -88.6% | HCT-116 colon; 10 µM -100% | HCC-2998 colon; 10 µM -91.9% | KM12 colon; 10 µM -80.8%

O=c1[nH]cc(F)c(=O)[nH]1
inactive: MDA-MB-435 melanoma; 10 µM 42.3% and 50.9% | MDA-MB-435 melanoma; 25 µM 36.6% | MDA-MB-435 melanoma; 50 µM 42.2% | SW-620 colon; 10 µM 60.1% and 77.8% | SW-620 colon; 25 µM 50.1% | SW-620 colon; 50 µM 43.4% | MCF7 breast; 10 µM 29.6% and 18.3% | MCF7 breast; 25 µM 11.5% | MCF7 breast; 50 µM 18.2% | HCT-116 colon; 10 µM 33.9% and 46.9% | HCT-116 colon; 25 µM 17.8% | HCT-116 colon; 50 µM 28.3% | HCC-2998 colon; 10 µM 18.9% | HCC-2998 colon; 50 µM 35.7% | KM12 colon; 10 µM 47% and 42.4% | KM12 colon; 25 µM 40.7% | KM12 colon; 50 µM 32%
active: HCC-2998 colon; 25 µM -17.8%

S=c1[nH]nc(Cc2ccccc2)c(=S)[nH]1
inactive: MDA-MB-435 melanoma; 10 µM 106% | SW-620 colon; 10 µM 109% | MCF7 breast; 10 µM 96.5% | HCT-116 colon; 10 µM 100% | HCC-2998 colon; 10 µM 103% | KM12 colon; 10 µM 93.2%

CSc1ccc2c(c1)C(N1CCN(C)CC1)Cc1ccccc1S2 (stereo unspecified)
active: MDA-MB-435 melanoma; 10 µM 7.17% | HCC-2998 colon; 10 µM -39.2%
inactive: SW-620 colon; 10 µM 54.4% | MCF7 breast; 10 µM 20.9% | HCT-116 colon; 10 µM 29.3% | KM12 colon; 10 µM 21.4%

CN(C)CCC(=O)c1c[nH]c2ccccc12
inactive: MDA-MB-435 melanoma; 10 µM 107% | SW-620 colon; 10 µM 111% | MCF7 breast; 10 µM 93.2% | HCT-116 colon; 10 µM 103% | HCC-2998 colon; 10 µM 115% | KM12 colon; 10 µM 102%

Cc1c2oc3c(C)ccc(C(=O)N[C@@H]4C(=O)N[C@H](C(C)C)C(=O)N5CCC[C@H]5C(=O)N(C)CC(=O)N(C)[C@@H](C(C)C)C(=O)O[C@H]4C)c3nc-2c(C(=O)N[C@@H]2C(=O)N[C@H](C(C)C)C(=O)N3CCC[C@H]3C(=O)N(C)CC(=O)N(C)[C@@H](C(C)C)C(=O)O[C@H]2C)c(N)c1=O (I: [aThr][dV]P[Sar][NMeV] / II: [aThr][dV]P[Sar][NMeV]; ester I:1-I:C, II:1-II:C; linker I:N-II:N via Actinocin(9to1))
active: MDA-MB-435 melanoma; 10 µM -93.8% | SW-620 colon; 10 µM -27.9% | MCF7 breast; 10 µM -15.3% | HCT-116 colon; 10 µM -29.5% | KM12 colon; 10 µM 0.211%
inactive: MDA-MB-435 melanoma; 0.0025 µM 41.6% | SW-620 colon; 0.0025 µM 32.8% | MCF7 breast; 0.0025 µM 12.2% | HCT-116 colon; 0.0025 µM 16% | HCC-2998 colon; 0.0025 µM 15.2% | KM12 colon; 0.0025 µM 47.3%

O=C(/C(=C/c1ccccc1)CBr)c1ccccc1
inactive: MDA-MB-435 melanoma; 10 µM 64% | SW-620 colon; 10 µM 17.3% | MCF7 breast; 10 µM 42.9% | HCT-116 colon; 10 µM 35.8% | HCC-2998 colon; 10 µM 108% | KM12 colon; 10 µM 88.5%

CN1CCN(c2ccc3nc(-c4ccc5nc(-c6ccc(O)cc6)[nH]c5c4)[nH]c3c2)CC1
inactive: MDA-MB-435 melanoma; 10 µM 52.5% | SW-620 colon; 10 µM 87.1% | MCF7 breast; 10 µM 34.5% | HCT-116 colon; 10 µM 48.3% | KM12 colon; 10 µM 106%

BrC/C=C/C[P+](c1ccccc1)(c1ccccc1)c1ccccc1
inactive: MDA-MB-435 melanoma; 10 µM 28.4% | SW-620 colon; 10 µM 32.3% | MCF7 breast; 10 µM 20.3% | HCT-116 colon; 10 µM 14.8% | HCC-2998 colon; 10 µM 71.9% | KM12 colon; 10 µM 16.1%
